Values without a mark were called inactive. The call rests on the fitted dose curve; in most records, active means well fitted activation curve with a large enough effect; inconclusive means small, poorly fitted or top-dose-only effect; inactive means flat fitted curve, though single readings scatter.
Assay: Cellular Toxicity (caspase-3) SHSY5Y (AID 657)
Conditions: SH-SY5Y caspase-3 activation, DMSO zero, 10 µM staurosporine = 100%; series mostly up to 91.7 µM; caspase-3 activation: at the top concentration
Source text: NIH Chemical Genomics Center [NCGC]
NIH Molecular Libraries Screening Centers Network [MLSCN]
National Institutes of Environmental Health Sciences [NIEHS]
National Toxicology Program [NTP]
We have developed a 1536-well cell-based assay for quantitative high throughput screening (qHTS) against a number of cell lines to determine in vitro caspase 3/7 activity of small molecules. This particular assay uses the SH-SY5Y cell line which is derived from human neuroblastoma.
NCGC Assay Protocol Summary:
The Caspase-Glo 3/7 assay (Promega) is a homogeneous method to measure caspase-3 and caspase-7 activities in cultured cells. The quantitation of caspase 3/7 activity is based on the cleavage of a peptide-aminoluciferin substrate. After caspase cleaves the substrate the free aminoluciferin is liberated and serves as the substrate of luciferase, which generates the light. The luminescent signal is proportional to the amount of caspase 3/7 activity present.
Using the Caspase-Glo 3/7 assay, the amount of caspase 3/7 activity was measured in the SH-SY5Y cell line with complete culture medium following compound treatment for 16 hours. The assay was performed in opaque white 1536-well plates. In the screen, staurosporine and doxorubicin were used as positive controls. Library compounds were measured for their ability to cause the activation of caspase 3/7 in the cell line, as reflected by an increase in luminescence signal, in a concentration-dependent manner. Data were normalized to the controls for basal activity (DMSO only) and 100% stimulation (10 uM staurosporine). AC50 values were determined from concentration-response data modeled with the standard Hill equation.
qHTS protocol for caspase 3/7 assay in SH-SY5Y cells
[Step] [Parameter] [Value] [Description]
1. Reagent; 5 uL; 1500 SH-SY5Y cells/well
2. Time; 5 hr; 37 °C incubation
4. Controls; 23 nL; doxorubicin 7 pM to 100 uM & staurosporine 1.4 pM to 20 uM
5. Time; 16 hr; 37 °C incubation
6. Reagent; 5 uL; Caspase-Glo 3/7 reagent
7. Time; 1 hr; Room Temperature
8. Detection; Luminescence; Viewlux plate reader
Keywords: caspase 3/7, apoptosis, SH-SY5Y cell line, luminescence, NTPHTS, NTPHTS_NCGC, NIEHS, EPA, DSSTox, MLSMR, MLSCN, NIH Roadmap, qHTS, NCGC

| Structure (SMILES) | caspase-3 activation |
| --- | --- |
| CCCCCC(N)=O | 2.2% |
| CC(=O)Nc1cccc(O)c1 | 2.45% |
| CCN(CC)C(=O)c1cccc(C)c1 | 2.52% |
| CCCCCCCC(=O)OCC(COC(=O)CCCCCCC)OC(=O)CCCCCCC | -1.44% |
| CC(=O)Nc1ccc(C(=O)O)cc1 | 0.188% |
| CC(=O)Nc1ccccc1 | 2.33% |
| O=C(O)CCCCC1CCSS1 (configuration not stated) | -2.09% |
| CC(=O)NS(=O)(=O)c1ccc(N)cc1 | -0.412% |
| Nc1ccc(S(=O)(=O)c2ccc(N)cc2)cc1 | 1.25% |
| CC(=O)OCC(COC(C)=O)OC(C)=O | 1.54% |
| O=C(c1ccccc1)C(O)c1ccccc1 (configuration not stated) | -0.885% |
| CCCCOC(=O)c1ccc(N)cc1 | -0.191% |
| Cc1c(N(C)C)c(=O)n(-c2ccccc2)n1C | -0.791% |
| Cc1cc(C)nc(NS(=O)(=O)c2ccc(N)cc2)n1 | 0.762% |
| C=CCNC(N)=S | 0.579% |
| CC1CC(OC(=O)c2ccccc2O)CC(C)(C)C1 (configuration not stated) | 4.46% |
| O=C1C(c2[nH]c3ccccc3c2O)=Nc2ccccc21 | 22.7% |
| Cc1cc(=O)[nH]c(=S)[nH]1 | -0.577% |
| COc1ccc(O)cc1 | -0.971% |
| CCCC(O)C(CC)CO (configuration not stated) | 0.8% |
| O=C1c2cccc(O)c2C(=O)c2c(O)cccc21 | 1.39% |
| FC(F)(F)C(Cl)Br (configuration not stated) | -1.04% |

Reference: PubChem BioAssay (NCATS)
